# According to PubChem BioAssay:
# Inconclusive results are not listed. Calls of active or inactive are those of the source.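 The calls were made as follows, unless noted: active = differentiation response of at least 50%, scaled between solvent and reference control, from cells with both markers; inactive = the rest.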
# What was measured:
# [1] = rapamycin-like changes in RPL19A-GFP expression – cell-based, S. cerevisiae, multiplex flow cytometry, primary screen (AID 1862; in the data active = percent of DMSO control GFP below about 86%;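 also: lower values mimic rapamycin by blocking the RPL19A rise seen in DMSO cells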); details: S. cerevisiae RPL19A-GFP strain, flow cytometry fluorescence, 3 h; at 10 µM; stronger effect = lower value
# [2] = TOR pathway GLN3 branch reporter MEP2-GFP changes – S. cerevisiae, multiplex flow cytometry, primary screen (AID 1867;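 active = GFP response, as percent of the DMSO control, above the screen-wide mean plus 3 SD, about 139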;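 also: median GFP channel fluorescence of barcode-gated MEP2-GFP cells measured by flow cytometry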); details: S. cerevisiae MEP2-GFP strain, 3 h, at 10 µM, stronger effect = higher value, 100% means same as DMSO wells
# [3] = TOR pathway RTG branch CIT2 reporter changes – S. cerevisiae, GFP fusion, multiplex flow cytometry, primary screen (AID 1870;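 active = percent response above a set limit, the screen-wide mean plus 3 SD, cut at about 130% in these data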;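 also: barcoded CIT2-GFP strain pooled with four other GFP strains with rapamycin as positive control; median GFP fluorescence per well over plate mean of DMSO wells so 100% = DMSO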); details: S. cerevisiae CIT2-GFP expression, 3 h, at 10 µM, stronger effect = higher value
# [4] = TOR pathway LAP4-GFP level changes – S. cerevisiae, multiplex flow cytometry, primary screen (AID 1873;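 active = GFP signal, as percent of the solvent control, above the screen mean plus 3 SD, about 149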); details: S. cerevisiae LAP4-GFP expression, 3 h, at 10 µM, stronger effect = higher value
# [5] = yeast AGP1-GFP level changes, GLN3 branch – cell-based, multiplex flow cytometry, S. cerevisiae, primary screen (AID 1887;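 active = GFP signal above the screen-wide mean plus 3 SD, that is over about 124.5% of the solvent control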;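 also: AGP1-GFP fusion strain of S. cerevisiae within a five-strain barcoded multiplex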); details: 3 h, at 10 µM, stronger effect = higher value
# [6] = reduced mouse 2C T cell binding to pMHC/ICAM-1 vesicles – MLPCN validation set, flow cytometry, LFA-1/ICAM-1 modulator project, pilot screen (AID 2523;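 active = response below a set limit, under 55% cells CD8-positive and vesicle-bound, and CD8 cells' 90th-percentile brightness under 279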;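 as to vesicle binding response: mean PE anti-B7-1 fluorescence of CD8+ cells relative to row control; 100% = QL9-loaded vesicles with DMSO vehicle in the same plate row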); details: 2C mouse CD8+ T cells, at 7 µM, stronger effect = lower value; double positive events: measured here: CD8+/vesicle+ event percentage
# [7] = target: Integrin beta-1 (Homo sapiens) + Integrin alpha-4 (Homo sapiens) (UniProt P13612+P05556); experiment: alpha4beta1 integrin LIBS antibody binding reduction – U937 cells, HUTS-21 mAb, flow cytometry, validation set, VLA-4 allosteric modulator project, pilot screen (AID 2674;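 active = inhibition above 50%, about 3 SD of the validation set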;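 also: antibody binding induced by the VLA-4 ligand LDV present at three times its Kd; 0% = LDV ligand with antibody and no compound and 100% = antibody without LDV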); details: HUTS-21 LIBS mAb binding, at 6.7 µM, stronger effect = higher value, binding induced by LDV ligand
# Integrin beta-1 (Homo sapiens) + Integrin alpha-4 (Homo sapiens), sequence (P05556 whole entry, looked up): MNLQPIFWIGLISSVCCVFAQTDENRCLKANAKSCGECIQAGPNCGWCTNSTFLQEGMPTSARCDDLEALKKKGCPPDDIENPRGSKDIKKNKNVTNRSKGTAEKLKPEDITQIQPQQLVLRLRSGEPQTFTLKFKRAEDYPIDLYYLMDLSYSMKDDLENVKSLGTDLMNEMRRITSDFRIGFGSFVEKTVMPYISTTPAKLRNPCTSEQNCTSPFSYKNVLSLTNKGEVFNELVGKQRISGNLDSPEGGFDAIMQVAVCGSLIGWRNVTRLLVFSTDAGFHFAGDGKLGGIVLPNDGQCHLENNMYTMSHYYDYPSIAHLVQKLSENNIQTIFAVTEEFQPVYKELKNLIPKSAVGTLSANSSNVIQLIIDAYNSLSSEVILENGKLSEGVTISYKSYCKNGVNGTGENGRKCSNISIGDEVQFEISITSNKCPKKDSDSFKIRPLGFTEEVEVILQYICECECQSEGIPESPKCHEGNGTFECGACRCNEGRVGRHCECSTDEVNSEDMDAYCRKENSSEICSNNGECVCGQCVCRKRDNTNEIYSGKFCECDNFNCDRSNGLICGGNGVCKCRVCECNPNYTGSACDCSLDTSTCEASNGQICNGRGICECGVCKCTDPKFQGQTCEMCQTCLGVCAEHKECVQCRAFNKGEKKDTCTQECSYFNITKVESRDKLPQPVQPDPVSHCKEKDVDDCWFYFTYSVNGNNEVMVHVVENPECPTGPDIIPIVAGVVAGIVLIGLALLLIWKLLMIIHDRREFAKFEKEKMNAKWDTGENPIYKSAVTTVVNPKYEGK
# Integrin beta-1 (Homo sapiens) + Integrin alpha-4 (Homo sapiens), sequence (P13612 whole entry, looked up): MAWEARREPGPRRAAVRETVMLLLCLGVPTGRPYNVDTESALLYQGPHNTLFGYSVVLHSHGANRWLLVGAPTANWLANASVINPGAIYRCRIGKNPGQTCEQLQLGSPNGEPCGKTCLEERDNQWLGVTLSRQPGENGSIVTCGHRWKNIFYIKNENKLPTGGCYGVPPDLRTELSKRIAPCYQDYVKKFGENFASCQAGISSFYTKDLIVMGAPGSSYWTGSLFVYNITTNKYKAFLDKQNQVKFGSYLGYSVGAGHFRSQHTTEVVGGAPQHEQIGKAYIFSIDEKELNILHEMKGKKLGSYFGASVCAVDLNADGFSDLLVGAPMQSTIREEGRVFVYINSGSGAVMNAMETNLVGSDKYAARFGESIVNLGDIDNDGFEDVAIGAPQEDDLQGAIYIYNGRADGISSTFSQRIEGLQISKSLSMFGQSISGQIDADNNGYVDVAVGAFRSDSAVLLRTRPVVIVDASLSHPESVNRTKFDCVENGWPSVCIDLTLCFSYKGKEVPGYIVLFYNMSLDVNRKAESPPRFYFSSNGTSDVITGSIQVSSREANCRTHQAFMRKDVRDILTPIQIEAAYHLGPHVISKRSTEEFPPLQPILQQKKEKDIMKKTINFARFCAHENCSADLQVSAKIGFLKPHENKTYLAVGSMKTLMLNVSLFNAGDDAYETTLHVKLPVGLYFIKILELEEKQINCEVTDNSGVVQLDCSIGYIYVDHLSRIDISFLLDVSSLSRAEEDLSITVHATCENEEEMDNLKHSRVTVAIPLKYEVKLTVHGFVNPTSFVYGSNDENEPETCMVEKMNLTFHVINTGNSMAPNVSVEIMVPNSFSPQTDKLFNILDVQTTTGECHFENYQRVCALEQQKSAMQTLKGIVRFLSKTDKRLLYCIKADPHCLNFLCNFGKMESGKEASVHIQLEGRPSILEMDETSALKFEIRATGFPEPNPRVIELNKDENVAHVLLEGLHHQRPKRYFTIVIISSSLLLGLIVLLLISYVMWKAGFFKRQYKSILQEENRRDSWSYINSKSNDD
# [8] = calorie-restriction mimetic ROS inhibitors, yeast – validation compound set, pilot screen (AID 2706;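 active = superoxide response below 65% of plate, a cut near 3 SD across the whole screen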;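 also: yeast exposed to compound for one week at 30 degrees C before staining; 100% = mean of all compound wells on the same plate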); details: S. cerevisiae aging, superoxide DHE fluorescence; at 10 µM; stronger effect = lower value
# [9] = target: Beta-adrenergic receptor kinase 1 (Homo sapiens) (UniProt P25098); experiment: GRK2 binders displacing RNA aptamer, biochemical, validation, human GRK2, bead flow cytometry (AID 488806;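 active = aptamer binding inhibition above 30%, about 3 SD of noise from non-fluorescent compounds; inactive = inhibition at or below 30%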); details: bead-bound GRK2, FAM-aptamer displacement, at 10 µM, stronger effect = higher value
# Beta-adrenergic receptor kinase 1 (Homo sapiens), sequence (P25098 whole entry, looked up): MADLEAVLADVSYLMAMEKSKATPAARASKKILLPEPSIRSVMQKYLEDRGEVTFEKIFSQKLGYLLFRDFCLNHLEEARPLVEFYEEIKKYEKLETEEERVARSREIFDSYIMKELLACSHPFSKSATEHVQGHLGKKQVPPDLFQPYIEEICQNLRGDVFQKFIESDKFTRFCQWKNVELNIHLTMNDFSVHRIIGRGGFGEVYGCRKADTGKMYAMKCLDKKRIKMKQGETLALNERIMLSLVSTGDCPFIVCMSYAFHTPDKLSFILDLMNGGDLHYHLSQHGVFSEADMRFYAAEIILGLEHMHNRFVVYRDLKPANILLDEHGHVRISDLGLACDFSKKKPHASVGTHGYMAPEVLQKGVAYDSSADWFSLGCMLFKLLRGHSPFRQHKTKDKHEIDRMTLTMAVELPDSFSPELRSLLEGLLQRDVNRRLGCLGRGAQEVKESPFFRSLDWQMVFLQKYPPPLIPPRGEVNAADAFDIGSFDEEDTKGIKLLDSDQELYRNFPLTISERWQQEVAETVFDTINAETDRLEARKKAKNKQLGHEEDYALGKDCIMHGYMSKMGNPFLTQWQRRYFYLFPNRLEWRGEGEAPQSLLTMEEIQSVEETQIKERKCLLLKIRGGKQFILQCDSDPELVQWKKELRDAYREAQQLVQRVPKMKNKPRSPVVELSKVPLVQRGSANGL
# [10] = target: Beta-2 adrenergic receptor (Homo sapiens) (UniProt P07550); experiment: agonist-induced loss of surface beta2AR – cell-based, FAP fluorogen, flow cytometry, validation set, pilot screen (AID 504459;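 active = percent response above 42, roughly 3 SD of non-fluorescent test compounds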;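 also: agonist-driven loss of surface beta2AR via internalization measured by FAP dye flow cytometry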); details: Am2.2-beta2AR cells, at 10 µM, stronger effect = higher value
# Beta-2 adrenergic receptor (Homo sapiens), sequence (P07550 whole entry, looked up): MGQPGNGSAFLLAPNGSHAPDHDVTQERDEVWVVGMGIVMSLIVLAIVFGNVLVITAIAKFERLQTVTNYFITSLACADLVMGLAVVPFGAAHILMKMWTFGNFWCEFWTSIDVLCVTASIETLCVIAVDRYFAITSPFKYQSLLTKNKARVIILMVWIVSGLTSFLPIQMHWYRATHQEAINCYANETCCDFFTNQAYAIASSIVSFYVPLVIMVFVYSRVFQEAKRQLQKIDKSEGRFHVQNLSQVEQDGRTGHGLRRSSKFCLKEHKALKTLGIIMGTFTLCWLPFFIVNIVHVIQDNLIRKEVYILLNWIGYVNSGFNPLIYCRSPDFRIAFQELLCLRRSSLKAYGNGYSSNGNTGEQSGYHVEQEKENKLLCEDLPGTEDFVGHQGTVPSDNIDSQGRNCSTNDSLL
# [11] = target: AP-2 complex subunit beta (Homo sapiens) (UniProt P63010); experiment: beta-arrestin/AP2 interaction blockers – biochemical, validation set, GST-AP2 beads, flow cytometry, pilot screen (AID 504541;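 active = inhibition above 54%, about 3 SD of non-fluorescent compounds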;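 also: AP2 carries R879A mutation and is captured from E. coli lysate; bead-bound FITC arrestin peptide fluorescence measuring arrestin peptide binding to AP2; 0% = DMSO wells and 100% = excess unlabeled arrestin peptide control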); details: FITC arrestin peptide, at 10 µM, stronger effect = higher value, AP2 beta2 appendage fragment, R879A mutant
# AP-2 complex subunit beta (Homo sapiens), sequence (P63010 whole entry, looked up, the tested form may be a part, one chain of several): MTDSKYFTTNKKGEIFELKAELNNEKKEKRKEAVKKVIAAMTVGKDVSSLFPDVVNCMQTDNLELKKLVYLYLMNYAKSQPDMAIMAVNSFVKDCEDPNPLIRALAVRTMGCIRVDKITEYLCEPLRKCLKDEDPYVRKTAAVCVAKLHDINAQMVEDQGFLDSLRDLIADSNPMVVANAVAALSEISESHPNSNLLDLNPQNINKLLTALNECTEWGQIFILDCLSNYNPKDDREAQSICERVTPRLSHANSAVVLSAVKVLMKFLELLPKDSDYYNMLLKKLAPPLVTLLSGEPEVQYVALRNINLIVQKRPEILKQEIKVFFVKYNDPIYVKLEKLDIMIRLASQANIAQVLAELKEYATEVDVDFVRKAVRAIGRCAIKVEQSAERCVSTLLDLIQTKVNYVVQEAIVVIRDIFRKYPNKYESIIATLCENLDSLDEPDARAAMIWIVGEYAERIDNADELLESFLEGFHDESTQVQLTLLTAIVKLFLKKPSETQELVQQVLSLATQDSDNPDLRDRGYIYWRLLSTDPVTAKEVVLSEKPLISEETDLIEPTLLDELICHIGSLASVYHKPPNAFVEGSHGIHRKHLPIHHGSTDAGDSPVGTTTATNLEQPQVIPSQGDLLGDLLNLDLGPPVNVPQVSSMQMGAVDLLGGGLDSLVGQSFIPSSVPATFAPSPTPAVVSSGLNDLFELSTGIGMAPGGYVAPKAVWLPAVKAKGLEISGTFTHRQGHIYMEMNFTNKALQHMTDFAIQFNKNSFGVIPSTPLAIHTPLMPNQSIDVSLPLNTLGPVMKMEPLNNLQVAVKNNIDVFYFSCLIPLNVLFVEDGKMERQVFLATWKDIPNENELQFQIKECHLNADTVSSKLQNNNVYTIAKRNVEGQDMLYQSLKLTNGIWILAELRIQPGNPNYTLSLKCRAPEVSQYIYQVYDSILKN
# [12] = cytosolic pH regulators acting via V-ATPase – S. cerevisiae, pHLuorin, HTS validation (AID 504600; in the data active = response above about 15%;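 also: plate controls were DMSO for no effect and reference compound for full effect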); details: V-ATPase proton transport, at 10 µM, stronger effect = higher value
# [13] = test system: anti-desmoglein-3 scFv antibody binding to human DSG3; experiment: blockers of pathogenic pemphigus antibody–desmoglein-3 binding – biochemical, validation compound set, bead-based, flow cytometry, pilot screen (AID 588368;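 active = binding below the plate cutoff, the plate median minus 3 SD, with a reading above zero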;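 also: signal is the median channel fluorescence of bead-bound GFP antibody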); details: Protein G beads, DSG3-Fc, scFv-GFP binding, at 10 µM, stronger effect = lower value
# [14] = Nile Red efflux blockade in pump-expressing yeast – validation compound set, multiplex, phenotypic, pilot screen (AID 588506;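 active = efflux inhibition above 0.42, the validation set average plus 4 SD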;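 also: Nile Red retained in cells so higher fluorescence means more efflux inhibition; 0 = negative control wells and 1 = enniatin B 25 µM full block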); details: S. cerevisiae pump-expressing triplex, Nile Red efflux flow cytometry; at 10 µM; stronger effect = higher value; the pumps come from Candida albicans
# [15] = target: ATP-binding cassette sub-family B member 6 (Homo sapiens) (UniProt Q9NP58); experiment: blockers of ABCB6-driven porphyrin uptake – K562-ABCB6 cells, flow cytometry, validation set, pilot screen (AID 588550;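 active = inhibition above the screen-wide mean plus 3 SD, about 51%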;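 also: 0% = DMSO wells and 100% = benzethonium chloride 70 µM positive control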); details: K562-ABCB6 porphyrin accumulation, 1 h, at 10 µM, stronger effect = higher value
# ATP-binding cassette sub-family B member 6 (Homo sapiens), sequence (Q9NP58 whole entry, looked up): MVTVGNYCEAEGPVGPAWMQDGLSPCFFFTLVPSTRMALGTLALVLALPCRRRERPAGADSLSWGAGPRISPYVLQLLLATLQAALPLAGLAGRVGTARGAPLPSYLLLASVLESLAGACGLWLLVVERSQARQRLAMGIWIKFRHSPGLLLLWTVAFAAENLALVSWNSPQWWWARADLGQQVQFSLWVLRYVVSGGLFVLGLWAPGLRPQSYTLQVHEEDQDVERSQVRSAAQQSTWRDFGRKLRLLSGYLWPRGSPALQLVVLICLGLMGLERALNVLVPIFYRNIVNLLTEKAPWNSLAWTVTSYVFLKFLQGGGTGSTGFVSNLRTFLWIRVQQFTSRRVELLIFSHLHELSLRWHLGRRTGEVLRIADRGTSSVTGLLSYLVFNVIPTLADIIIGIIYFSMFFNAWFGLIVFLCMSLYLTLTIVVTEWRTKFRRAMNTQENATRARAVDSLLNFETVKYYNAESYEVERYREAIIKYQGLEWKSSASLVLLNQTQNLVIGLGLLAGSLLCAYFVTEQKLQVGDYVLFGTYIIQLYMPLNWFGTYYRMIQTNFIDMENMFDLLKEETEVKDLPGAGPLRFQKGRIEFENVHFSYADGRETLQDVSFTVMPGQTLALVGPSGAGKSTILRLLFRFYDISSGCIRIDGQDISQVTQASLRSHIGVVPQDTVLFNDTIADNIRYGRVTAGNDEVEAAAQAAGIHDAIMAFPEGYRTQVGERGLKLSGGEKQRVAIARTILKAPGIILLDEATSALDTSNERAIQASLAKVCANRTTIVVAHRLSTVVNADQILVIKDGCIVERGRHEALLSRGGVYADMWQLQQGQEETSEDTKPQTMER
# [16] = AML differentiation inducers, ER-HoxA9 marrow cells – cell-based, GFP/MAC1 double positive, flow cytometry, validation set, primary screen (AID 588685); details: stronger effect = higher value, normalized: vehicle 0, fulvestrant 100;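 also: compound exposure lasts four days before antibody staining and flow analysis; 0% = DMSO wells and 100% = 5 µM fulvestrant positive control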
Structure (SMILES),percent of DMSO control GFP [1],GFP response vs DMSO [2],percent response of DMSO control [3],GFP response vs DMSO [4],"GFP response, % of DMSO [5]",double positive events [6] [%],vesicle binding response [6],inhibition [7],superoxide response (% of plate) [8],aptamer binding inhibition [9],response [10],inhibition [11],response [12],binding (% of control) [13],efflux inhibition (fraction of control) [14],inhibition [15],differentiation response [16]
Cc1cc(-c2nn(-c3ccccc3F)cc2CN2CCCC(O)C2)c(C)s1 (stereo not given),97.6% (inactive),101% (inactive),97.7% (inactive),117% (inactive),107% (inactive),56.6,148% (inactive),5.69% (inactive),84.2% (inactive),-2% (inactive),-40.3% (inactive),-12.6% (inactive),-5.22% (inactive),103% (inactive),-0.04 (inactive),0% (inactive),-13.9% (inactive)
CC(C[N+](C)(C)C)OC(N)=O (stereo not given),100% (inactive),98.6% (inactive),89.9% (inactive),104% (inactive),110% (inactive),66.5,164% (inactive),11.7% (inactive),96.5% (inactive),2% (inactive),-16.4% (inactive),-15.8% (inactive),0.77% (inactive),103% (inactive),0.08 (inactive),12% (inactive),0% (inactive)
Cn1cc(C2N3CC4(C)CN2CC(C)(C3)C4=O)c2ccccc21 (stereo not given),102% (inactive),107% (inactive),98.9% (inactive),94% (inactive),104% (inactive),50.6,485% (inactive),0.58% (inactive),101% (inactive),2% (inactive),-3.83% (inactive),-3.74% (inactive),-6.53% (inactive),95.1% (inactive),-0.01 (inactive),-4% (inactive),-7.57% (inactive)
OCCOCCN1CCN(C(c2ccccc2)c2ccc(Cl)cc2)CC1 (stereo not given),90.4% (inactive),114% (inactive),95.2% (inactive),77% (inactive),93.8% (inactive),66.8,218% (inactive),-0.33% (inactive),95% (inactive),1% (inactive),3.36% (inactive),0.96% (inactive),1.14% (inactive),110% (inactive),-0.38 (inactive),12% (inactive),-1.64% (inactive)
COC(=O)C1=C(C)N(C)C(=S)NC1c1ccc(Cl)cc1 (stereo not given),99.8% (inactive),95.6% (inactive),98.6% (inactive),98% (inactive),88.8% (inactive),63,138% (inactive),-2.43% (inactive),99.9% (inactive),3% (inactive),-27.7% (inactive),0.15% (inactive),0.83% (inactive),97.9% (inactive),-0.04 (inactive),7% (inactive),-10.4% (inactive)
COC(=O)c1ccccc1NC(=O)NCc1ccccc1,96.3% (inactive),131% (inactive),104% (inactive),85.8% (inactive),87.3% (inactive),63,165% (inactive),-0.33% (inactive),99% (inactive),6% (inactive),-13.3% (inactive),0.05% (inactive),1.35% (inactive),104% (inactive),-0.28 (inactive),15% (inactive),0% (inactive)
NC(=O)c1ncn([C@@H]2O[C@H](CO)[C@@H](O)[C@H]2O)c1O,101% (inactive),103% (inactive),96.7% (inactive),108% (inactive),98% (inactive),55.9,164% (inactive),-16.8% (inactive),109% (inactive),1% (inactive),3.75% (inactive),-16.1% (inactive),-4.18% (inactive),98.7% (inactive),-0.21 (inactive),3% (inactive),-15.2% (inactive)
CC(=O)N1CCN2C(=O)C1CCCC(=O)c1cc(C(C)C)ccc12 (stereo not given),99.5% (inactive),90.8% (inactive),103% (inactive),82.8% (inactive),91.2% (inactive),55.3,234% (inactive),-4.52% (inactive),94.5% (inactive),6% (inactive),0.52% (inactive),-5.05% (inactive),0.04% (inactive),103% (inactive),-0.24 (inactive),9% (inactive),20% (inactive)
Cc1nonc1CN(C)C(=O)c1ccc(OC2CCN(Cc3ccccn3)CC2)cc1,107% (inactive),97.2% (inactive),113% (inactive),83.5% (inactive),102% (inactive),61.2,249% (inactive),19.3% (inactive),95.8% (inactive),0% (inactive),-11.2% (inactive),-5.72% (inactive),2.07% (inactive),97.6% (inactive),0.14 (inactive),13% (inactive),6.11% (inactive)
CO[C@H]1C=CO[C@@]2(C)Oc3c(C)c(O)c4c(O)c(c(C=NN5CCN(C)CC5)c(O)c4c3C2=O)NC(=O)C(C)=CC=C[C@H](C)[C@H](O)[C@@H](C)[C@@H](O)[C@@H](C)[C@H](OC(C)=O)[C@@H]1C,93.3% (inactive),127% (inactive),93.9% (inactive),78.7% (inactive),98.2% (inactive),64.9,575% (inactive),-46.9% (inactive),105% (inactive),3% (inactive),9.39% (inactive),-2.48% (inactive),-1.49% (inactive),99.2% (inactive),0.01 (inactive),12% (inactive),2.46% (inactive)
